Out of some 69,000 compounds screened, about 8,600 (12%) showed an effect of 50% or more. What follows is part of a selection rich in strong results, with near analogues and random picks from the rest.

The subject of this experiment is Plasmodium berghei. The experiment in a line: Screen against P. berghei liver stage (PbLuc), transformed with Luciferase, at 10uM. The experiment is classed as functional, HepG2. The following applies: tested at 10 uM.
As for `CCc1ncc2c(n1)CN(C(=O)CNC(=O)c1ccccc1)C2`, the INHIBITION was determined as 30.3%.

Regarding `CCOC(=O)CN(C)C1CCc2ccccc21` (centres undefined), the INHIBITION was 34.7%.

Consider `O=S(=O)(Cc1ccccc1)N1CCCn2cnc(CN3CCCC3)c2C1`, for which the INHIBITION came to -17.7%.

Turning to `CCOc1ccc(NC(C)c2nnnn2-c2ccccc2)cc1CO` (centres undefined), the INHIBITION is on record as 20.9%.

For `Cc1nc(Nc2ncccn2)cc(C2CN(C(=O)c3cccnc3)C2)n1`, the INHIBITION is recorded as 37.6%.

`NCCC(=O)NCC1(O)CCCN(c2ccnc3cccnc23)C1` (centres undefined): the INHIBITION is listed as 29.4%.

With `COCc1nc(CN(CC(N)=O)C(C)C)cs1`, the INHIBITION is reported as 42%.

Consider `O=C1C(N2CC[C@@H](O)C2)CCCN1Cc1cccc(C(F)(F)F)c1` (some centres undefined), for which the INHIBITION worked out at 77.8%.

Consider `c1cc(CNCC2Cn3nncc3CO2)ccn1` (centres undefined), for which the INHIBITION was determined as 29.8%.

With `CCC(NS(=O)(=O)c1ccc(C(=O)NC2CC2)cc1)c1cnn(C)c1` (centres undefined), the INHIBITION was found to be -10.1%.

Take `c1cnc(NC2COC3(CCN(Cc4cccs4)CC3)C2)nc1` (centres undefined): the INHIBITION is -23.8%.

Turning to `O=C(c1ccc(N2CCCCCC2)nn1)N1CCc2ccccc21`, the INHIBITION is listed as -30%.

On to `O=C(c1ccccc1)N1Cc2nccn2CC(Cn2ncccc2=O)C1` (centres undefined), for which the INHIBITION amounted to 11.5%.

On to `CC(C)NC(=O)CC1CC2(CCN(CC3CC3)CC2)Oc2ccccc21` (centres undefined), for which the INHIBITION is on record as -2.35%.

In the case of `CNC(=O)CCCNCc1c(C)nn(C)c1N(C)C`, the INHIBITION is reported as 14.7%.

Consider `CCC(NC(=O)c1nn(C)cc1C(=O)O)c1ccccc1` (centres undefined), for which the INHIBITION was 15.9%.

In the case of `C1CC(CN2CCc3c(nnn3CC3CC3)C2COCC2CC2)C1` (centres undefined), the INHIBITION stood at 43.3%.

`Cc1cccc(-c2nc(C)nn2CC(=O)NC(C)C2CC2)c1` (centres undefined): the INHIBITION is listed as 33.3%.

Regarding `O=C(CCN1CCc2ccccc21)N1C[C@@H](O)[C@H](N2CCCC2)C1`, the INHIBITION came to 56.8%.

Take `CCCC(=O)N1CCCCC1c1nc(N(C)C)ncc1-c1cc(C)no1` (centres undefined): the INHIBITION is on record as 23.1%.

Consider `O=C(Cn1nc(-c2ccc(F)cc2)oc1=O)NCc1ccncc1`, for which the INHIBITION is given as -6.79%.

For the compound `C[C@@H]1CN(c2nc(N)nc3c2CCC3)C[C@]1(C)O`, the INHIBITION turned out to be 8.53%.

Take `CN(Cc1ccccc1F)Cc1cc2c(cc1Br)OCCO2`: the INHIBITION is on record as 76.2%.

Turning to `Cc1nn(CC(C)C)c(N(C)C)c1CNCCCNS(C)(=O)=O`, the INHIBITION stood at 42.1%.

As for `O=C(C1CCC1)N1CCC(C2CCN(Cc3ccc(Cl)cc3)C2)CC1` (centres undefined), the INHIBITION is reported as 55.6%.

As for `C=Cc1ccc(C(=O)N2CCCC(Nc3ccc(OC)cc3)C2)cc1` (centres undefined), the INHIBITION amounted to 73.5%.

Turning to `Cn1cc(Nc2cccc(C(=O)N(CC(N)=O)C3CCCC3)c2)cn1`, the INHIBITION came out at 82.2%.

Regarding `CCc1nn(C)c(Cl)c1CN1CCC(c2cc(O)nc(C)n2)CC1`, the INHIBITION is recorded as 3.96%.

In the case of `COc1ccc(CN2C[C@@H]3CN(C(=O)[C@H]4CCCO4)C[C@@H]3C2=O)cc1`, the INHIBITION is recorded as -43%.

As to `COCc1cc(NCCc2ccccn2)n2nccc2n1`, the INHIBITION was 26.6%.

As to `CCCc1nc(C)cc(N2CCNC(C(=O)NC3CC3)C2)n1` (centres undefined), the INHIBITION came to 47.1%.

`COc1ccc2oc(C(C)NC(=O)NC3CCN(C)CC3)c(C)c2c1` (centres undefined): the INHIBITION came to 2.4%.

With `COCCN1CCn2c(CN(C)C(C)C)cnc2C1`, the INHIBITION is recorded as -8.28%.

For the compound `Cn1c(CN2CCOCC2)nnc1C1CCCN(C(=O)CCC2CC2)C1` (centres undefined), the INHIBITION was 8.51%.

Turning to `CC(C)c1nnc2n1CCN(CC(=O)N1CCc3sccc3C1)C2`, the INHIBITION is reported as -12.915%.

As for `COc1ccc(OC)c(CN2CCC(c3cc(O)nc(C)n3)C2)c1` (centres undefined), the INHIBITION is listed as 41.2%.

Regarding `Cc1cnccc1-c1cnn(CCNC(=O)c2cccnc2)c1C1CC1`, the INHIBITION is listed as 16.5%.

With `COC(=O)[C@H]1CN(C(=O)c2cscn2)C[C@@H]1c1ccc(F)cc1`, the INHIBITION was found to be 32.8%.

`COCCN1CCOCC12CCN(c1nccs1)CC2`: the INHIBITION is listed as 53.9%.

For `Cc1ccc(NC(=O)N2CCCC2)c(OCC2CCCO2)c1` (centres undefined), the INHIBITION is on record as -8.11%.

With `CCSCCNc1cc(C)nc2c(C)c(C)nn12`, the INHIBITION turned out to be 39.9%.

On to `Cn1cc(CN2CCCC3(CCN(Cc4ccncc4)C3=O)C2)cn1` (centres undefined), for which the INHIBITION was 43.1%.

Regarding `NC(=O)c1ccc2c(c1)nc1n2CCN(Cc2ccco2)C1`, the INHIBITION stood at -7.9%.

Consider `COCc1ccc(C(=O)N2CCCN(Cc3cscn3)CC2)cc1`, for which the INHIBITION was 27.4%.

Regarding `Cc1noc(-c2cccnc2N(C)Cc2cc(C)on2)n1`, the INHIBITION was found to be 50.8%.

For `COc1nc2c(cc1C(=O)NCc1noc(Cc3cccs3)n1)CCC2`, the INHIBITION is listed as 24.7%.

Take `CC(C)N1CCC(C(=O)N(C)C(C)c2ccon2)CC1` (centres undefined): the INHIBITION is recorded as 1.94%.

With `Cc1ccnc(C2CN(Cc3cnn(-c4ccccc4C(=O)O)c3)C2)n1`, the INHIBITION was 14.5375%.

With `Cn1cc(C(O)CNC(=O)c2cc(Br)ccc2Cl)cn1` (centres undefined), the INHIBITION is listed as 19.8%.

As to `Cc1cc(C)c(CNc2ncnc3ccccc23)c(=O)[nH]1`, the INHIBITION came out at 14.7%.

Turning to `Cc1c(C(=O)NCC(C)C)nnn1-c1cccc2c1CCN(CCO)C2`, the INHIBITION stood at 45.7%.

Turning to `CC(C)C[C@@H](N)C(=O)N(C)Cc1csc(C(C)C)n1`, the INHIBITION was -40.5%.

`CC(C)N1CCCC1c1cc(CO)[nH]n1` (centres undefined): the INHIBITION worked out at 9.585%.

With `Cc1ccc(NC2CCN(C(=O)CCOCC(F)(F)F)CC2)nn1`, the INHIBITION stood at 33.3%.
